Assay outcomes: PubChem BioAssay, several laboratories
Hits are enriched below; roughly 2.1% of the tested compounds scored in any of these assays.
HIF-2a block: blocks HIF-2a reporter activity; actives 0.72% (n = 360,000); inhibition, % at 18.8 µM; 786-0 RCC cells HIF-2a reporter, luciferase luminescence, overnight;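 active = inhibition of the luminescence signal of 40% or more relative to plate controls, in a single-dose primary screen at 18.75 µM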
CF NFkB block: inhibitors of cystic fibrosis induced NF-kB; KKLEB NF-kB-GFP reporter, PAF-induced, GFP fluorescence overnight; inhibition, % at 5 µM; actives 0.86% (n = 360,000); AID 588850;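 active = at least 50% inhibition at 5 µM, scaled per plate between neutral and stimulator controls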;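 note: PAF is a Pseudomonas aeruginosa culture filtrate used as stimulus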
KKLEB tox: CF airway cell cytotoxicity counter-screen | KKLEB CF airway cells viability, ATPlite luminescence, overnight; stronger effect = lower value; cells stimulated with P. aeruginosa culture filtrate | activity change (cytotoxicity), % at 5 µM | actives 0.36% (n = 360,000);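 active = corrected activity change at or below -50% at 5 µM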
PAX8 reporter: inhibitors of PAX8 transcriptional activity in RMG-I cells. AID 652154. inhibition, % at 12.6 µM. actives 1.2% (n = 360,000). RMG-I TPO-luciferase reporter, SteadyGlo, 24 h;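 active = mean replicate inhibition at least 60% with every replicate also reaching 60%; inconclusive = only one of the two criteria is met; inactive = mean below 60% and not all replicates reaching 60%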;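 note: luciferase light reporting Pax8 driven TPO promoter activity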
EWS-Fli block: blocks EWS/Fli oncoprotein-driven transcription | A673 NR0B1-luciferase reporter, viability-normalised | inhibition, % at 12.6 µM | actives 0.67% (n = 350,000) | AID 651661;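 active = mean inhibition of at least 50% after viability correction, with every replicate also passing that limit; inconclusive = mean reaches 50% but only one of two replicates passes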;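 note: firefly luciferase signal divided by Alamar Blue viability fluorescence both relative to DMSO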
Large screens that a line does not name were inactive.

C[C@@H]1CN([C@@H](C)CO)S(=O)(=O)c2ccc(C#CC3(O)CCCC3)cc2O[C@@H]1CN(C)C(=O)Cc1ccccc1	none (no result: HIF-2a block, CF NFkB block, KKLEB tox, PAX8 reporter)
CCCCCCCCCCOC(=O)Cn1c(COc2ccccc2)[n+](C)c2ccccc21	CF NFkB block 71, KKLEB tox -62, PAX8 reporter 71
COc1cccc(NC(=O)CSc2nnc(-c3cc(C)n(-c4ccccc4)c3C)o2)c1	HIF-2a block 42 (no result: EWS-Fli block)
CNC(=O)C[C@@H]1CC[C@H]2[C@H](COc3ccc(NC(=O)NC(C)C)cc3C(=O)N2C)O1	none (no result: HIF-2a block, CF NFkB block, KKLEB tox)
COc1cc(OC)cc(-c2cc3ccc(OC)cc3cn2)c1	KKLEB tox -55
C[C@H]1CCCCO[C@@H](CN(C)C(=O)c2ccccc2)[C@@H](C)CN([C@@H](C)CO)C(=O)c2cc(NC(=O)Nc3ccc(C(F)(F)F)cc3)ccc2O1	PAX8 reporter 89 (no result: HIF-2a block, CF NFkB block, KKLEB tox)
CCOC(=O)CSC1=C(C#N)C(c2ccc(Cl)cc2)CC(=O)N1 (stereo unspecified)	none
O=C(O)CCN1C(=O)/C(=C\c2ccncc2)SC1=S	none
COc1cc(C2C3=C(COC3=O)Oc3cc4c(cc32)OCO4)cc(OC)c1O (stereo unspecified)	PAX8 reporter 90, EWS-Fli block 57
CCCCn1nc(C(=O)Nc2cc(C(F)(F)F)ccc2N2CCOCC2)ccc1=O	PAX8 reporter 93
CC(C)c1ccc(Nc2c([N+](=O)[O-])c(=O)n(C)c3ccccc23)cc1	none
C=CCN1C(=O)[C@]2(O[C@H](CCO)[C@@H]([Si](C)(C)c3ccc(OC)cc3)[C@@H]2C)c2ccccc21	PAX8 reporter 94 (no result: HIF-2a block, CF NFkB block, KKLEB tox)
CC(=O)N/C(=C\c1ccccc1)C(=O)OCC(=O)c1ccccc1	none
Cc1noc(C)c1S(=O)(=O)Nc1ccc2c(c1)C(=O)N([C@H](C)CO)C[C@H](C)[C@@H](CN(C)C(=O)Nc1ccc(F)cc1)OCCCC[C@H](C)O2	none (no result: HIF-2a block, CF NFkB block, KKLEB tox)
CC1C/C(=C/c2cccs2)C(=O)/C(=C/c2cccs2)C1 (stereo unspecified)	PAX8 reporter 71.6
Cc1ccc(S(=O)(=O)Nc2ccc3c(c2)C(=O)N([C@@H](C)CO)C[C@@H](C)[C@@H](CN(C)C(=O)Nc2ccccc2)OCCCC[C@H](C)O3)cc1	none (no result: HIF-2a block, CF NFkB block, KKLEB tox)
C[C@@H]1CCCCO[C@H](CN(C)C(=O)c2ccccc2)[C@@H](C)CN([C@@H](C)CO)C(=O)c2cc(NC(=O)Nc3ccc(C(F)(F)F)cc3)ccc2O1	PAX8 reporter 94 (no result: HIF-2a block, CF NFkB block, KKLEB tox)
Oc1c(CN2CCOCC2)cc(COCc2ccccc2)c2cccnc12	PAX8 reporter 66 (no result: EWS-Fli block)
Cc1ccc(S(=O)(=O)Nc2ccc3c(c2)C(=O)N([C@H](C)CO)C[C@@H](C)[C@@H](CN(C)S(=O)(=O)c2ccc(F)cc2)OCCCC[C@H](C)O3)cc1	none (no result: HIF-2a block, CF NFkB block, KKLEB tox)
CCNC(=O)c1cc2c(c(-c3cccc(-c4cccnc4)c3)n1)[C@H](CCO)N(S(C)(=O)=O)C2	EWS-Fli block 55 (no result: CF NFkB block, KKLEB tox)
O=C(NC1CCCC1)N1CC(=O)N2[C@H](C1)[C@H](c1ccc(-c3cccc(F)c3)cc1)[C@@H]2CO	none (no result: HIF-2a block, CF NFkB block, KKLEB tox)
C/C(=N/NC(=O)CNC(=O)c1ccccn1)c1ccccc1	none
CO[C@H]1CC[C@H]2CCOc3c(C#N)cccc3C(=O)N(C)[C@H](C)C(=O)N(C)C[C@@H]1O2	none (no result: HIF-2a block, CF NFkB block, KKLEB tox)
O=C(N/N=C\c1ccc(OC(=O)c2cccs2)cc1)c1ccc(Cl)cc1	none
Cc1nnc(SCc2cc(=O)[nH]c(/N=C(\N)Nc3ccccc3)n2)s1	none
CCOc1ncccc1C(=O)N1CCN(c2cccc(C)c2C)CC1	PAX8 reporter 63, EWS-Fli block inconclusive
C=C1CC2C3CC[C@@]4(OCOC45COCO5)[C@@]3(C)C(O)CC2[C@@]2(C)CCC(=O)C=C12 (stereo partly specified)	PAX8 reporter 64 (no result: EWS-Fli block)
CC(C)(c1ccccc1)c1ccc(OCC(O)CNC2CCN(Cc3ccccc3)CC2)cc1 (stereo unspecified)	PAX8 reporter 80
COc1ccccc1C#Cc1ccc2c(c1)O[C@H](CN(C)Cc1cccnc1)[C@H](C)CN([C@@H](C)CO)S2(=O)=O	PAX8 reporter 87 (no result: HIF-2a block, CF NFkB block, KKLEB tox)
CCCCNC1C(CC)C(CCC)C(C#N)(C#N)C1(C#N)C#N (stereo unspecified)	CF NFkB block 81 (no result: PAX8 reporter, EWS-Fli block)
C[C@H]1CN([C@@H](C)CO)C(=O)c2ccccc2-c2ccccc2CO[C@H]1CN(C)S(=O)(=O)c1ccc(C(F)(F)F)cc1	PAX8 reporter 101.7 (no result: HIF-2a block, CF NFkB block, KKLEB tox)
CCCNC(=O)N1CC2(C1)CN(C(=O)COC)[C@H](CO)c1[nH]c3cc(OC)ccc3c12	PAX8 reporter 60.7 (no result: HIF-2a block, CF NFkB block, KKLEB tox)
CO[C@@H]1CN(C)C(=O)c2ccc(NS(C)(=O)=O)cc2OC[C@H](C)N(C(=O)C2CCCC2)C[C@@H]1C	none (no result: HIF-2a block, CF NFkB block, KKLEB tox)
CC1CCCCC1NC(=O)CN1C(=O)CSc2cc(S(=O)(=O)N3CCCCCC3)ccc21 (stereo unspecified)	PAX8 reporter 85
COc1ccc2c3c([nH]c2c1)[C@H](CO)N(C(=O)C1CCCC1)CC31CCN(Cc2nccs2)CC1	none (no result: HIF-2a block, CF NFkB block, KKLEB tox)
COc1ccc(S(=O)(=O)Nc2ccc3c(c2)C(=O)N([C@@H](C)CO)C[C@@H](C)[C@@H](CN(C)Cc2ccc4c(c2)OCO4)O3)cc1	none (no result: HIF-2a block, CF NFkB block, KKLEB tox)
C[C@H]1CCCCO[C@@H](CN(C)C(=O)Nc2ccccc2)[C@@H](C)CN([C@@H](C)CO)C(=O)c2cc(NC(=O)Nc3ccc(C(F)(F)F)cc3)ccc2O1	none (no result: HIF-2a block, CF NFkB block, KKLEB tox)
C[C@@H]1CN([C@H](C)CO)C(=O)c2c(c3ccccc3n2C)-c2ccccc2CO[C@@H]1CN(C)S(=O)(=O)c1ccc(C(F)(F)F)cc1	PAX8 reporter 92.6 (no result: HIF-2a block, CF NFkB block, KKLEB tox)
O=C1/C(=C/c2cccnc2)CCC/C1=C\c1cccnc1	EWS-Fli block 54 (no result: HIF-2a block, CF NFkB block, KKLEB tox)
CCOC(=O)CSC1=C(C#N)C(c2ccc(C)o2)CC(=O)N1 (stereo unspecified)	PAX8 reporter 65
COc1cccc(C(=O)N2C[C@H]3[C@@H](c4ccccc42)[C@H](CO)N3C(=O)c2ccc(F)cc2)c1	none (no result: HIF-2a block, CF NFkB block, KKLEB tox)
CCC(=O)NC(c1ccc(OC)cc1)c1cc(Cl)c2cccnc2c1O (stereo unspecified)	none
COCCNC(=O)[C@@H]1[C@@H](CO)[C@@H]2Cn3c(ccc(-c4ccccc4)c3=O)[C@H]1N2C	none (no result: HIF-2a block, CF NFkB block, KKLEB tox)
O=C(Nc1cccc(F)c1)N1C[C@@H]2N[C@H](C1)C2c1ccc(-c2ccccc2F)cc1 (stereo partly specified)	none (no result: HIF-2a block, CF NFkB block, KKLEB tox)
C[C@@H]1CN([C@@H](C)CO)C(=O)c2c(c3ccccc3n2C)-c2ccccc2CO[C@H]1CN(C)C(=O)Nc1ccc2c(c1)OCO2	PAX8 reporter 96.5 (no result: HIF-2a block, CF NFkB block, KKLEB tox)
O=C(Cn1cc(C(F)(F)F)ccc1=O)Nc1ccc2c(c1)OCO2	PAX8 reporter 95
O=C1C(Nc2ccccc2)=C/C(=N/S(=O)(=O)c2cccs2)c2ccccc21	CF NFkB block 100, KKLEB tox -91 (no result: PAX8 reporter, EWS-Fli block)
COc1ccc2c3c([nH]c2c1)[C@@H](CO)N(C)CC31CCN(C(=O)NC(C)C)CC1	none (no result: HIF-2a block, CF NFkB block, KKLEB tox, PAX8 reporter)
CCc1ccc(S(=O)(=O)Nc2cc(SCC(=O)O)c(O)c3ccccc23)cc1	CF NFkB block 64
C[C@H](CO)N1C[C@H](C)[C@H](CN(C)C(=O)Nc2ccc(C(F)(F)F)cc2)OCCCC[C@H](C)Oc2ccc(NS(=O)(=O)c3ccc(F)cc3)cc2C1=O	PAX8 reporter 72 (no result: HIF-2a block, CF NFkB block, KKLEB tox)
COc1ccc(COc2cc(-c3cccc(OC)c3)nc3ccc(NC(=O)c4ccc(N(C)C)cc4)cc23)cc1	none (no result: PAX8 reporter, EWS-Fli block)
CC(C)C(=O)Nc1ccc(COc2ccccc2CN(Cc2ccccc2)C(=O)OC(C)(C)C)cc1	none
CC(=O)Oc1cc2c3c(c1)/C(=C1/SC(=S)NC1=O)C(=O)N3C(C)(C)C=C2C	CF NFkB block 52
